PubChem BioAssay (Tox21)
Values joined by “and” are separate entries in the source; they are usually repeats but may differ in a detail not shown here. Equal entries are not always repeated. Results filed as inconclusive are left out. Where a call stands in place of a potency, no number is given. Active and inactive are the calls of the source. Unless noted, the call rests on the fitted dose curve; in most records, active means well fitted curve in the direction sought with a large enough effect in the repeat runs; inconclusive means weak or mixed curves; inactive means no such curve, though single readings can be large; an effect the other way counts as inactive or inconclusive.

How the values were obtained:
[1] = qHTS assay to identify small molecule agonists of the vitamin D receptor (VDR) signaling pathway - cell viability counter screen (AID 743224); further: nearly all actives have a fitted effect of over 50% in size; further: potency means the concentration at half of the fitted maximal effect
How it was run: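 Compounds were pin-transferred onto VDR-bla cells plated 4 h earlier; following 16 h incubation at 37C, cell viability was quantified by CellTiter-Glo luminescence after 30 min at room temperature.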

[2] = qHTS assay to identify small molecule agonists of the NFkB signaling pathway (AID 1159509; active means well fitted curve in the direction sought with a large enough effect in the signal ratio in the repeat runs, not every such curve was filed as active; the % refers to the signal ratio; further: series mostly up to about 61 µM)
How it was run: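 Pathway activation was measured in ME-180 cells stably expressing beta-lactamase under NF-kB response element control. Substrate cleavage was read as the 460/530 nm emission shift after 5 hr compound incubation.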

[3] = qHTS assay to identify small molecule agonists of the endoplasmic reticulum stress response signaling pathway (AID 1159516; active means well fitted activation curve with a large enough effect in the signal ratio in the repeat runs, not every such curve was filed as active; the % refers to the signal ratio)
How it was run: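 Using a HeLa line with an ESRE-driven beta-lactamase gene, agonist activity was measured by FRET substrate fluorescence (460 and 530 nm emission) after cells were treated with compounds for 5 hr at 37 C and 5% CO2.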

[4] = qHTS assay to identify small molecule antagonists of the retinoid-related orphan receptor gamma (ROR-gamma) signaling pathway - cell viability counter screen (AID 1159520); further: nearly all actives have a fitted effect of over 50% in size; further: potency means the concentration at half of the fitted maximal effect
How it was run: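 Tet-on ROR gamma CHO cells (1,000/well) were plated 4 hr, given compounds in DMSO for 2 hr at 37 C, then induced with 1 uM final doxycycline for 16 hr. Viability was read as ATP by CellTiter-Glo luminescence after 30 min.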

[5] = target: Nuclear receptor ROR-gamma (Homo sapiens) (UniProt P51449); assay: qHTS assay to identify small molecule antagonists of the retinoid-related orphan receptor gamma (ROR-gamma) signaling pathway (AID 1159521; further: nearly all actives have a fitted effect of over 50% in size; further: potency means the concentration at half of the fitted maximal effect)
How it was run: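 Luminescence readout (ONE-Glo, 30 min RT) after 16 h doxycycline induction; loss of signal scored as antagonism. CHO cells with TET-inducible RORγ and RORE-LUC reporter; compounds added 2 h before 1 uM final doxycycline.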

[6] = qHTS assay to identify small molecule agonists of the AP-1 signaling pathway - cell viability counter screen (AID 1159525; calls by dose curve; further: nearly all actives have a fitted effect of over 55% in size)
How it was run: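 Each titration point was normalised to DMSO and tetra n-octyl ammonium bromide controls. The read was Cell Titer Glo luminescence after 30 min at RT, following 5 h compound exposure of ME-180 AP-1-bla cells at 37 °C.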

[7] = qHTS assay to identify small molecule agonists of the AP-1 signaling pathway (AID 1159526; calls by dose curve)
[8] = qHTS assay to identify small molecule antagonists of the vitamin D receptor (VDR) signaling pathway - cell viability counter screen (AID 743225); further: nearly all actives have a fitted effect of over 50% in size; further: potency means the concentration at half of the fitted maximal effect
How it was run: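 Viability counter screen run in the same wells as the beta-lactamase reporter assay: HEK 293T VDR-UAS-bla cells, 16 h compound exposure at 37C with 3 nM (final) 1-alpha,25-dihydroxyvitamin D3. CellTiter-Glo luminescence, 30 min, room temperature.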

[9] = qHTS assay to identify small molecule agonists of the endoplasmic reticulum stress response signaling pathway - cell viability counter screen (AID 1159517; calls by dose curve; further: nearly all actives have a fitted effect of over 50% in size; further: potency means the concentration at half of the fitted maximal effect)
How it was run: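 Cpd-treated ESRE-bla HeLa (5 hr, 37 C) → LiveBLAzer 2 hr RT → CellTiter-Glo 30 min RT → luminescence.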

**Q.** Which Potency [1] does the source give for CCCCOCCOP(=O)(OCCOCCCC)OCCOCCCC here?
**A.** The Potency was “inactive”.

**Q.** What about the outcome [2] of the same compound?
**A.** Its outcome is “inactive”.

**Q.** What about the outcome [3] of the same compound?
**A.** Its outcome is “inactive”.

**Q.** What about the Potency [4] of the same compound?
**A.** The Potency was “inactive”.

**Q.** What about the Potency [5] of the same compound?
**A.** The Potency was “inactive”.

**Q.** And the Potency [6]?
**A.** The Potency was “inactive”.

**Q.** What about the outcome [7] of the same compound?
**A.** Its outcome is “inactive”.

**Q.** What does the source list for NNC(N)=S?
**A.** Potency [1]: 32.1 µM (active); Potency [8]: inactive; outcome [2]: inactive; outcome [3]: inactive; Potency [4]: inactive; Potency [5]: inactive; Potency [6]: inactive

**Q.** For CCOc1cc(C=O)ccc1O, which Potency [1] is on record?
**A.** Its Potency is “inactive”.

**Q.** What about the Potency [8] of the same compound?
**A.** Its Potency is “inactive”.

**Q.** What about the outcome [2] of the same compound?
**A.** The outcome was “inactive”.

**Q.** What about the outcome [3] of the same compound?
**A.** The outcome was “inactive”.

**Q.** What about the Potency [9] of the same compound?
**A.** The Potency was “inactive”.

**Q.** What about the Potency [4] of the same compound?
**A.** The Potency was “inactive”.

**Q.** And the Potency [5]?
**A.** Its Potency is “inactive”.

**Q.** What about the outcome [7] of the same compound?
**A.** Its outcome is “inactive”.

**Q.** Which results are given for Oc1cc(Cl)c(Cl)cc1Cl?
**A.** Potency [1]: inactive; Potency [8]: inactive; outcome [2]: inactive; outcome [3]: inactive; Potency [4]: inactive; Potency [5]: 48.2 µM (active); Potency [6]: inactive; outcome [7]: inactive

**Q.** Which Potency [1] does the source give for O=C(Nc1ccc(Br)cc1)c1cc(Br)cc(Br)c1O here?
**A.** Its Potency is 1.73 µM (active) and 2.19 µM (active) and 8.41 µM (active).

**Q.** What about the Potency [8] of the same compound?
**A.** The Potency was 1.95 µM (active).

**Q.** And the outcome [2]?
**A.** The outcome was “inactive”.

**Q.** What about the Potency [9] of the same compound?
**A.** Its Potency is 8.68 µM (active) and 1.95 µM (active) and 5.35 µM (active).

**Q.** What about the Potency [4] of the same compound?
**A.** The Potency was 27.2 µM (active) and 17.2 µM (active).

**Q.** What about the Potency [5] of the same compound?
**A.** Its Potency is 13.6 µM (active) and 10.9 µM (active).

**Q.** What about the outcome [7] of the same compound?
**A.** The outcome was “inactive”.

**Q.** Which Potency [1] does the source give for O=P(Oc1ccccc1)(Oc1ccccc1)Oc1ccccc1 here?
**A.** Its Potency is “inactive”.

**Q.** What about the Potency [8] of the same compound?
**A.** Its Potency is “inactive”.

**Q.** What about the outcome [2] of the same compound?
**A.** The outcome was “inactive”.

**Q.** What about the outcome [3] of the same compound?
**A.** The outcome was “inactive”.

**Q.** And the Potency [9]?
**A.** The Potency was “inactive”.

**Q.** And the Potency [4]?
**A.** Its Potency is “inactive”.

**Q.** And the Potency [6]?
**A.** Its Potency is “inactive”.

**Q.** What about the outcome [7] of the same compound?
**A.** Its outcome is “inactive”.

**Q.** With Cc1cccc(N)c1N as the compound, how does the Potency [1] read?
**A.** The Potency was “inactive”.

**Q.** What about the Potency [8] of the same compound?
**A.** The Potency was “inactive”.

**Q.** And the outcome [2]?
**A.** Its outcome is “inactive”.

**Q.** What about the outcome [3] of the same compound?
**A.** The outcome was “inactive”.

**Q.** And the Potency [9]?
**A.** The Potency was “inactive”.

**Q.** What about the Potency [4] of the same compound?
**A.** Its Potency is “inactive”.

**Q.** What about the Potency [5] of the same compound?
**A.** The Potency was “inactive”.

**Q.** And the outcome [7]?
**A.** The outcome was “inactive”.

**Q.** With COP(=S)(OC)Oc1cc(Cl)c(Cl)cc1Cl as the compound, how does the Potency [1] read?
**A.** Its Potency is “inactive”.

**Q.** And the Potency [8]?
**A.** The Potency was “inactive”.

**Q.** And the outcome [2]?
**A.** The outcome was “inactive”.

**Q.** And the outcome [3]?
**A.** The outcome was “inactive”.

**Q.** And the Potency [9]?
**A.** Its Potency is “inactive”.

**Q.** What about the Potency [4] of the same compound?
**A.** Its Potency is “inactive”.

**Q.** What about the Potency [6] of the same compound?
**A.** Its Potency is “inactive”.
